Results reported in ChEMBL document CHEMBL1961873, “Compounds: GSK PKIS; Assays: Nanosyn kinase panel” (2012).

Columns and labels:
[1] = biological target: Platelet-derived growth factor receptor beta (Homo sapiens) (UniProt P09619); conditions: at 1 µM;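 further: each value is a mean percent inhibition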
[2] = biological target: Tyrosine-protein kinase FRK (Homo sapiens) (UniProt P42685); conditions: at 0.1 µM
[3] = biological target: Tyrosine-protein kinase FRK (Homo sapiens) (UniProt P42685); conditions: at 1 µM
[4] = biological target: Protein-tyrosine kinase 2-beta (Homo sapiens) (UniProt Q14289); conditions: at 0.1 µM
Chain of Protein-tyrosine kinase 2-beta (Homo sapiens) (Q14289 whole entry, looked up): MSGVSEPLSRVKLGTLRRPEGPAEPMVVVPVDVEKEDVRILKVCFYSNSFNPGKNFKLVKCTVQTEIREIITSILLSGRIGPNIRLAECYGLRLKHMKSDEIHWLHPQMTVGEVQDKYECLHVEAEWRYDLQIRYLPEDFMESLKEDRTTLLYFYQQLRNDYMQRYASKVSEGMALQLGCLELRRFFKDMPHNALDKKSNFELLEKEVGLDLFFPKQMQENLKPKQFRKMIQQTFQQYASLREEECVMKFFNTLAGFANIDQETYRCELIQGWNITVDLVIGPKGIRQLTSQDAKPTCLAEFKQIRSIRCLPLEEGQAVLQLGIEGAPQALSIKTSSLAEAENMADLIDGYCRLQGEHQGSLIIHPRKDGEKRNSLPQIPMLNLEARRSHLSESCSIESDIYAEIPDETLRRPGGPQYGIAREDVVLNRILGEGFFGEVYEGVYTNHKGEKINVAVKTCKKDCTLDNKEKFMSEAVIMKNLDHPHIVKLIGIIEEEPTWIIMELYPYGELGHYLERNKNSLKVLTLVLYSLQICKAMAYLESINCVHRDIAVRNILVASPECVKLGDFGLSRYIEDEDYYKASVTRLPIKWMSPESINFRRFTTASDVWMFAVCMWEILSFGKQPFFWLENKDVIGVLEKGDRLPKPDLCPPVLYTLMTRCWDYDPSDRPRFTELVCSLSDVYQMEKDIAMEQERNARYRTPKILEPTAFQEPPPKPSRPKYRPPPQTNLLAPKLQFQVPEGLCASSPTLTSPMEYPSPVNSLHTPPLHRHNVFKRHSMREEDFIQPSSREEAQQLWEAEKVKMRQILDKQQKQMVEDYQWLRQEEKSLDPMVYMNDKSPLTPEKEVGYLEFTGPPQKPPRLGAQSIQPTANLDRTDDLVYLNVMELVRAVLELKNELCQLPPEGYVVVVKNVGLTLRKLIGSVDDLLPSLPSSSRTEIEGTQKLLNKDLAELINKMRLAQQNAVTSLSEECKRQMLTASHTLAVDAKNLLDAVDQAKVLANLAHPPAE

[5] = biological target: Protein-tyrosine kinase 2-beta (Homo sapiens) (UniProt Q14289); conditions: at 1 µM
[6] = biological target: Proto-oncogene tyrosine-protein kinase receptor Ret (Homo sapiens) (UniProt P07949); conditions: at 0.1 µM
Chain of Proto-oncogene tyrosine-protein kinase receptor Ret (Homo sapiens) (P07949 whole entry): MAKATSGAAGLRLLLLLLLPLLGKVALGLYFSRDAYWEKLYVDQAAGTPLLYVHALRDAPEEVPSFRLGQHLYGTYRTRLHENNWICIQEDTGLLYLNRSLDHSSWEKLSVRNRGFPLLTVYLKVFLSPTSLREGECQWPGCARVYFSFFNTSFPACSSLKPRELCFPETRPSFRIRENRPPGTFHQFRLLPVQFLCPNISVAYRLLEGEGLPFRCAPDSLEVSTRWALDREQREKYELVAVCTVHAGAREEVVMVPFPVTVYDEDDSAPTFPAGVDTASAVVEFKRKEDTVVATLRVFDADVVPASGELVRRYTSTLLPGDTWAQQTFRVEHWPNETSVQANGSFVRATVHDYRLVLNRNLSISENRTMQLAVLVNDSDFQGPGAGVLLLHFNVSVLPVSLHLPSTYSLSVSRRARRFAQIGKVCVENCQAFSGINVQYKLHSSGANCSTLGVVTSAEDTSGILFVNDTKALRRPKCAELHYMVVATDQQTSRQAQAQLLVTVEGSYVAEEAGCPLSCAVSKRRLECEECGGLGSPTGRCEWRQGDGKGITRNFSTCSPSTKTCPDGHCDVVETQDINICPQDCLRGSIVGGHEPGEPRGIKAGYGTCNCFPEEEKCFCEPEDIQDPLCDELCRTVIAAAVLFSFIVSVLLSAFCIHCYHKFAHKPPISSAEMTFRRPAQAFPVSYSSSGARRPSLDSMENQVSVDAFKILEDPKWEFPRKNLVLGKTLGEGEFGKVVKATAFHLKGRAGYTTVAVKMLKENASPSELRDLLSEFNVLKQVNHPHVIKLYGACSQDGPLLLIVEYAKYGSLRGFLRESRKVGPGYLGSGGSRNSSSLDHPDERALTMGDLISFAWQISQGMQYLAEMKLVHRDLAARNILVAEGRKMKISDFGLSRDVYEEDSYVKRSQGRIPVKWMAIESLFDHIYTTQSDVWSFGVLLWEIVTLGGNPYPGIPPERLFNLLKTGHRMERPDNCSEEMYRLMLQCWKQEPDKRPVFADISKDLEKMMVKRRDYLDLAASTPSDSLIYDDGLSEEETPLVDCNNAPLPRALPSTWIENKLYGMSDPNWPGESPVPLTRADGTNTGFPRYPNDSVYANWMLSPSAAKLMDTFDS

[7] = biological target: Proto-oncogene tyrosine-protein kinase receptor Ret (Homo sapiens) (UniProt P07949); conditions: at 1 µM
[8] = test system: Proto-oncogene tyrosine-protein kinase receptor Ret (Homo sapiens), P07949 [V804L]; conditions: at 0.1 µM
Chain of Proto-oncogene tyrosine-protein kinase receptor Ret (Homo sapiens), P07949 [V804L] (P07949 whole entry V804L): as the sequence (P07949 whole entry) above, with V804L counted along it

[9] = test system: Proto-oncogene tyrosine-protein kinase receptor Ret (Homo sapiens), P07949 [V804L]; conditions: at 1 µM
[10] = test system: Proto-oncogene tyrosine-protein kinase receptor Ret (Homo sapiens), P07949 [Y791F]; conditions: at 0.1 µM
Chain of Proto-oncogene tyrosine-protein kinase receptor Ret (Homo sapiens), P07949 [Y791F] (P07949 whole entry Y791F): as the sequence (P07949 whole entry) above, with Y791F counted along it

Chain of Tyrosine-protein kinase FRK (Homo sapiens) (P42685 whole entry): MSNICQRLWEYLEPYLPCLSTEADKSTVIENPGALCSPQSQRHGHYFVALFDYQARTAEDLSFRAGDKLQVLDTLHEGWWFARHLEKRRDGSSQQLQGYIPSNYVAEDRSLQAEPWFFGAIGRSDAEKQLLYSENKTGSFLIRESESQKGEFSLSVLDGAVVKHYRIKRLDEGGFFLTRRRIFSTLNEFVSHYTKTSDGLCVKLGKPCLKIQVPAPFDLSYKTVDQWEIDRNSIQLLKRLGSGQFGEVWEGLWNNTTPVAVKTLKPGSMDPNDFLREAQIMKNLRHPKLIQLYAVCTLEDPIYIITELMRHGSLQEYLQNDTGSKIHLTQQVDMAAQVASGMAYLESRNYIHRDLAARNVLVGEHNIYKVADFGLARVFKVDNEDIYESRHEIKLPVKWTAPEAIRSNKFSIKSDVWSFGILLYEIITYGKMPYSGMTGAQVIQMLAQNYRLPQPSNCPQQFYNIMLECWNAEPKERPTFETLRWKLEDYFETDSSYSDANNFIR
Chain of Platelet-derived growth factor receptor beta (Homo sapiens) (P09619 whole entry): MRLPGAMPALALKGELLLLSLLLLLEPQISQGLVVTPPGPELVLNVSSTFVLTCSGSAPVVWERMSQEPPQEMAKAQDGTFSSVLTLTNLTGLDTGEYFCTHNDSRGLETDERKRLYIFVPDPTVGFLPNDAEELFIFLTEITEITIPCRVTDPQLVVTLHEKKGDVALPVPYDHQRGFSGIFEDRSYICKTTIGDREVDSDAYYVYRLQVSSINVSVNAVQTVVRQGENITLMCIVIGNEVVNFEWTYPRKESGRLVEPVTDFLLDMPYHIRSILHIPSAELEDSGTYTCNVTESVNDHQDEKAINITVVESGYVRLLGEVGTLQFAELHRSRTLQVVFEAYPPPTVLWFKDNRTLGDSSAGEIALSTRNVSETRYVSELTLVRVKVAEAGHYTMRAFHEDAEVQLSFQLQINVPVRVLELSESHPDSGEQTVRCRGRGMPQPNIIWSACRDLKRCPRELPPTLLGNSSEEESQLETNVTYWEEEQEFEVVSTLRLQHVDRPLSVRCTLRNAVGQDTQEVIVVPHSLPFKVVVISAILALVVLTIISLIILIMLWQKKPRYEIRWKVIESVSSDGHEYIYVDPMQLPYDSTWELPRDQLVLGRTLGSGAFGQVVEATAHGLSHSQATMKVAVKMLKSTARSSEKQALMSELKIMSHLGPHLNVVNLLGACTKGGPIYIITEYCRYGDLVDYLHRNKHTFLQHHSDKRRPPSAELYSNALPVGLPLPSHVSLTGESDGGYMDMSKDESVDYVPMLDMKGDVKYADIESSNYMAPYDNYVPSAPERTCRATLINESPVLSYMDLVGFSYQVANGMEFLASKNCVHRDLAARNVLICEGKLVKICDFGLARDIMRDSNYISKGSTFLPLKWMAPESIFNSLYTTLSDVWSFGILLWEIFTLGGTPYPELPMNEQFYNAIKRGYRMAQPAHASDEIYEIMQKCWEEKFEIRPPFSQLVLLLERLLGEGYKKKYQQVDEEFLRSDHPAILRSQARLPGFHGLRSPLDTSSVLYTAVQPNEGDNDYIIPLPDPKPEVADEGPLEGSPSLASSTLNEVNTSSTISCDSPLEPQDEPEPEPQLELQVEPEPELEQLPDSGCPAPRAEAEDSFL

Compound | inhibition [1] | inhibition [2] | inhibition [3] | inhibition [4] | inhibition [5] | inhibition [6] | inhibition [7] | inhibition [8] | inhibition [9] | inhibition [10]
NS(=O)(=O)c1ccc(-c2ccc3c(NC(=O)C4CC4)n[nH]c3c2)cc1 | 5.87% | 1.62% | 1.3% | 6.65% | 5.61% | 3% | 8.48% | 2.82% | 4.4% | 3.34%
CCn1c(-c2nonc2N)nc2c(C#CCN)ncc(OCCCN)c21 | 25.5% | -0.39% | -0.01% | -5.89% | 8.44% | 3.26% | 4.11% | 6.12% | 9.27% | 1.83%
COc1cc(C=NNc2ncnc3c2cnn3Cc2ccccc2)ccc1O | 26.4% | 0.54% | 1.85% | -6.73% | -1.9% | 7.87% | 46.3% | 1.82% | 11.1% | 7.69%
COc1cc2c(cc1Nc1nc(Nc3ccsc3C(N)=O)c3cc[nH]c3n1)N(C(=O)CN(C)C)CCC2 | 33.9% | 1.91% | 8.84% | 77.8% | 95.6% | 11.9% | 14.2% | 2.29% | 13.6% | 1.79%
Nc1nonc1-c1nc2cnccc2n1C1CCCCC1 | 26.4% | 0.25% | 0.75% | -7.07% | -8.39% | 3.59% | 9.55% | 5.85% | 19.5% | 2.08%
CCn1c(-c2nonc2N)nc2c(C#CC(C)(C)O)ncc(OCC3CCNCC3)c21 | 44.6% | 1.13% | 1.21% | 9.34% | 29.7% | 6.89% | 26.3% | 6.2% | 28.5% | 5.3%
NS(=O)(=O)c1ccc(N/C=C2\C(=O)Nc3ccc4ncsc4c32)cc1 | 86.8% | 2.34% | 3.93% | 7.28% | 43.6% | 30.4% | 71.3% | 47.3% | 73.9% | 30.5%
